Test results published in the supplement of paper PMC8728848.
Many of the other results were omitted from the sample, so the strongest signals are more common in it than they were.

Legend:
Assay in all cases: glycan array binding signal (z-score within array); higher = stronger binding
Details in all cases: glycan notation: IUPAC condensed, linker removed
[1] = target: GalNAc(a1-3)GalNAc(b1-3)Gal(a1-4)Gal(b1-4)GlcNAc
How it was run: (§1)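 Glycan array data came from 3228 arrays in the Consortium for Functional Glycomics database, and only arrays with an available protein sequence were kept. Glycan names were put into IUPAC-condensed notation, and columns mapping to the same glycan were averaged. The binding signal is a within-array Z-score, averaged across arrays of one protein sequence run at different concentrations or buffers and across linkers. A negative Z-score can be read as non-binding.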

GalNAc(b1-3)GlcNAc = target: GalNAc(b1-3)GlcNAc
How it was run: as §1

GalNAc6S(b1-4)GlcNAc = target: GalNAc6S(b1-4)GlcNAc
How it was run: as §1

GlcA(b1-3)GlcNAc = target: GlcA(b1-3)GlcNAc
How it was run: as §1

[2] = target: GlcNAc(b1-2)Man(a1-3)[GlcNAc(b1-2)Man(a1-6)]Man(b1-4)GlcNAc(b1-4)GlcNAc
How it was run: as §1

[3] = target: GlcNAc(b1-3)Gal(b1-4)GlcNAc(b1-3)Gal(b1-4)GlcNAc
How it was run: as §1

[4] = target: GlcNAc(b1-3)Gal(b1-4)GlcNAc(b1-3)Gal(b1-4)GlcNAc(b1-3)Gal(b1-4)GlcNAc(b1-3)Gal(b1-4)GlcNAc(b1-2)Man(a1-3)[GlcNAc(b1-3)Gal(b1-4)GlcNAc(b1-3)Gal(b1-4)GlcNAc(b1-3)Gal(b1-4)GlcNAc(b1-3)Gal(b1-4)GlcNAc(b1-2)Man(a1-6)]Man(b1-4)GlcNAc(b1-4)GlcNAc
How it was run: as §1

Kdn(a2-6)Gal(b1-4)GlcNAc = target: Kdn(a2-6)Gal(b1-4)GlcNAc
How it was run: as §1

Man(a1-2)Man(a1-3)Man = target: Man(a1-2)Man(a1-3)Man
How it was run: as §1

[5] = target: Man(a1-3)[Man(a1-6)]Man(a1-6)[Man(a1-2)Man(a1-3)]Man(b1-4)GlcNAc(b1-4)GlcNAc
How it was run: as §1

[6] = target: Neu5Ac(a2-3)Gal(b1-3)GalNAc(b1-3)Gal(a1-4)Gal(b1-4)Glc
How it was run: as §1

[7] = target: Neu5Ac(a2-3)Gal(b1-3)GlcNAc(b1-4)Gal(b1-4)Glc
How it was run: as §1

[8] = target: Neu5Ac(a2-3)Gal(b1-4)GlcNAc(b1-2)Man(a1-3)[Neu5Ac(a2-6)Gal(b1-4)GlcNAc(b1-2)Man(a1-6)]Man(b1-4)GlcNAc(b1-4)GlcNAc
How it was run: as §1

[9] = target: Neu5Ac(a2-3)Gal(b1-4)GlcNAc(b1-3)Gal(b1-3)GlcNAc
How it was run: as §1

[10] = target: Neu5Ac(a2-3)Gal(b1-4)GlcNAc(b1-3)Gal(b1-4)GlcNAc(b1-3)Gal(b1-4)GlcNAc
How it was run: as §1

[11] = target: Neu5Ac(a2-3)Gal(b1-4)[Fuc(a1-3)]GlcNAc(b1-3)Gal(b1-4)[Fuc(a1-3)]GlcNAc(b1-3)Gal(b1-4)[Fuc(a1-3)]GlcNAc
How it was run: as §1

[12] = target: Neu5Ac(a2-3)Gal6S(b1-4)GlcNAc
How it was run: as §1

[13] = target: Neu5Ac(a2-3)Gal6S(b1-4)[Fuc(a1-3)]GlcNAc
How it was run: as §1

[14] = target: Neu5Ac(a2-3)GalNAc(b1-4)GlcNAc
How it was run: as §1

[15] = target: Neu5Ac(a2-6)Gal(b1-4)GlcNAc(b1-2)Man(a1-3)[Neu5Ac(a2-3)Gal(b1-4)GlcNAc(b1-2)Man(a1-6)]Man(b1-4)GlcNAc(b1-4)GlcNAc
How it was run: as §1

[16] = target: Neu5Ac(a2-6)Gal(b1-4)GlcNAc(b1-2)Man(a1-3)[Neu5Ac(a2-6)Gal(b1-4)GlcNAc(b1-2)Man(a1-6)]Man(b1-4)GlcNAc(b1-4)GlcNAc
How it was run: as §1

[17] = target: Neu5Ac(a2-6)Gal(b1-4)GlcNAc(b1-3)Gal(b1-4)GlcNAc(b1-6)[Gal(b1-3)]GalNAc
How it was run: as §1

[18] = target: Neu5Ac(a2-6)Gal(b1-4)GlcNAc(b1-3)Gal(b1-4)[Fuc(a1-3)]GlcNAc(b1-3)Gal(b1-4)[Fuc(a1-3)]GlcNAc
How it was run: as §1

[19] = target: Neu5Ac(a2-6)Gal(b1-4)GlcNAc6S
How it was run: as §1

[20] = target: Neu5Ac(a2-8)Neu5Ac(a2-3)Gal(b1-3)GalNAc(b1-4)[Neu5Ac(a2-8)Neu5Ac(a2-3)]Gal(b1-4)Glc
How it was run: as §1

[21] = target: Neu5Ac(a2-8)Neu5Ac(a2-3)[GalNAc(b1-4)]Gal(b1-4)Glc
How it was run: as §1

[22] = target: Neu5Ac(a2-8)Neu5Ac(a2-8)Neu5Ac
How it was run: as §1

Neu5Ac(b2-6)GalNAc = target: Neu5Ac(b2-6)GalNAc
How it was run: as §1

Neu5Gc(a2-3)Gal(b1-4)Glc = target: Neu5Gc(a2-3)Gal(b1-4)Glc
How it was run: as §1

[23] = target: Neu5Gc(b2-6)Gal(b1-4)GlcNAc
How it was run: as §1

B1: TAL6-6LysM (Trichoderma atroviride) (protein)
chain: AASKLGVPQPAQRDQVNCQLYAVQPNDNCIDISSKNNITYAQLLSWNPSLSSTCSNLASLNSSSICVSNPKGTFSISSNTVGATDIATTTAPVPSPTLDQTTSRCAKYYQVSDGDDCSHLTAQFAITLKDFIFLNSEVWQNCTNLELGYYYCVEPVGYISTYPGYLPTATTKPFNQTSATSLPYDGDPWARFSSNSSVIPIANGTRVDCYSYVYVKNLTENLFADCWNMASMYEITREELVLWNPSLGNDGSSGSNLSGAEASQVASSIAIPTTAPSSITTNLYTYPCTVAANISYCVALVSSTGALPTNTAPPGPHASGEISNCTAWFAPEAYDTCKSILDIFEMSFANFYKMNPSVGPDCSGLAVGTNYCVSTYPNGEDPNDDWDGDDSIPSISPTGIITPTPTQSGMVSNCNKFYDVHSNDGCSAIASSQHVDLSSLYKWNPAIKTDCSGLQASVYVCIGILTTSMSTTSKLPTTTSKPSTTSKPPTGITTPTPTQSGMVKNCNKFYDVHSGDGCSAIASSQKVNLSSFYLWNPAVKTDCSGLQASVFVCIGTLTTSMSTTTSKLPTTTSKPSTTSKPPTGIITPTPTQNGMVKNCNKFYDVHSGDGCSAIASSQKVNLSSFYLWNPAVKTDCSGLQASVFVCVGTATTTTAAGITTPTPTQSGMVSGCNKFYDVHAGDGCSAIASSQKIALSSLYKWNPAVKTDCSGLQASVYICIGVGNAAAARVTGAAASFLEQKLISEEDLNSAVDHHHHHH
- glycan array binding signal (z-score) [1]: -0.794
- glycan array binding signal (z-score) (GalNAc(b1-3)GlcNAc): -0.241
- glycan array binding signal (z-score) (GalNAc6S(b1-4)GlcNAc): 0.157
- glycan array binding signal (z-score) (GlcA(b1-3)GlcNAc): 1.11
- glycan array binding signal (z-score) [2]: 0.42
- glycan array binding signal (z-score) [3]: 0.291
- glycan array binding signal (z-score) [4]: -0.734
- glycan array binding signal (z-score) (Kdn(a2-6)Gal(b1-4)GlcNAc): 2.71
- glycan array binding signal (z-score) (Man(a1-2)Man(a1-3)Man): -0.128
- glycan array binding signal (z-score) [5]: 2.52
- glycan array binding signal (z-score) [6]: -0.741
- glycan array binding signal (z-score) [7]: 0.273
- glycan array binding signal (z-score) [8]: -0.683
- glycan array binding signal (z-score) [9]: -0.147
- glycan array binding signal (z-score) [10]: 1.76
- glycan array binding signal (z-score) [11]: 0.058
- glycan array binding signal (z-score) [12]: 0.428
- glycan array binding signal (z-score) [13]: -1.04
- glycan array binding signal (z-score) [14]: -0.545
- glycan array binding signal (z-score) [15]: -0.013
- glycan array binding signal (z-score) [16]: 0.076
- glycan array binding signal (z-score) [17]: -0.387
- glycan array binding signal (z-score) [18]: 2.13
- glycan array binding signal (z-score) [19]: 0.283
- glycan array binding signal (z-score) [20]: 0.052
- glycan array binding signal (z-score) [21]: 2.17
- glycan array binding signal (z-score) [22]: -0.139
- glycan array binding signal (z-score) (Neu5Ac(b2-6)GalNAc): -0.369
- glycan array binding signal (z-score) (Neu5Gc(a2-3)Gal(b1-4)Glc): -1.25
- glycan array binding signal (z-score) [23]: 0.217
